Source: PubChem
Shiga inhibitor = Shiga toxin inhibition. AID 2315. 9.2% of 290,000 active. Vero cells, Shiga toxin protein synthesis inhibition reporter. inhibition, % at 38.7 µM; in the data active means inhibition mostly above about 28%, no sharp cut-off; inactive means mostly below about 43%; further: 0% is about no effect
Pf growth 48h = inhibits P. falciparum growth in the first generation, 48 h | Potency, µM (highest dose often 28.7 µM), for the others: at the highest dose activity change, negative = inhibition, hits mostly inhibitors | P. falciparum luciferase growth in erythrocytes, 48 h | 5.9% of 310,000 active | AID 504832; further: potency means the concentration at half of the fitted maximal effect; on the % scale 0 is the no-effect control and ±100 the full control effect
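First compound was added to culture medium, then infected red cells at 0.1% parasitemia and 2% hematocrit (final). After incubation at 37 C under 5% CO2, luciferase detection reagent was dispensed and light output recorded.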
AMA1-RON2 inh = AMA1-RON2 (P. falciparum) interaction inhibition. AlphaScreen AMA1-biotinylated RON2 peptide binding. Potency, µM (doses to about 58.2 µM), inactives show at the top dose activity change, negative = inhibition, most hits filed as inhibitors. 0.2% of 360,000 active. AID 720542;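 further: potency means the concentration at half of the fitted maximal effect; 0% = vehicle wells and -100% = peptide control; nearly all actives have a fitted effect of over 45% in size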
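AMA1 (3D7) with his tag at 25 nM final met compounds first, then biotinylated RON2 peptide at 25 nM; detection used donor plus acceptor beads, 10 µg/mL apiece, read by AlphaScreen after 30 min at room temperature.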
SARS PLpro yeast = blocks SARS-CoV papain-like protease in a yeast assay. S. cerevisiae expressing SARS-CoV PLpro, growth rescue. Potency, µM (titrated, usually from 32.9 µM), inactives show at the highest dose activity, positive = growth rescue, hits mostly activators. 0.19% of 330,000 active. AID 485353; calls by dose curve; further: potency means the concentration at half of the fitted maximal effect; 0% is about no effect; nearly all actives have a fitted effect of over 55% in size
Pf growth 96h = P. falciparum growth inhibition at 96 hour, primary screen for plastid delayed-death inhibitors. P. falciparum luciferase reporter growth, 96 h. Potency, µM (series often up to 28.7 µM), for the others: at the top dose activity change, negative = inhibition, hits mostly inhibitors. 6.9% of 320,000 active; further: potency means the concentration at half of the fitted maximal effect; on the % scale 0 is the no-effect control and ±100 the full control effect
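Erythrocytes infected with luciferase-expressing P. falciparum were dispensed at 2% hematocrit and 0.05% parasitemia (final), then incubated with compounds 96 hours at 37 C in 5% CO2. Luminescence after detection reagent addition reported growth.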
Cycloheximide cs = counter-screen hit for Shiga toxin inhibitors, cycloheximide; max response, %; AID 2314; 12% of 300,000 active; cell reporter, cycloheximide protein synthesis inhibition counterscreen; in the data active means max response mostly above about 13%, no sharp cut-off; inactive means mostly below about 14%; further: read at 38.3 µM for the half of the compounds with a filed dose; 0% is about no effect
Numbers without * were called inactive; i = inactive; ? = inconclusive; nt = not tested or not shown; [ ] = remark or other dose. The list is not random: actives were taken first. Their share in the collection is about 19%. Unless noted, the call rests on the fitted dose curve; in most records, active means well fitted curve in the direction sought with a large enough effect; inconclusive means small, poorly fitted or top-dose-only effect, or another doubt; inactive means no such curve, though single readings can be large; an effect the other way counts as inactive or inconclusive.

SMILES | Shiga inhibitor | Pf growth 48h | AMA1-RON2 inh | SARS PLpro yeast | Pf growth 96h | Cycloheximide cs
CCOCCCNC(=O)C1CCN(Cc2cccc(OCc3ccccc3)c2)CC1 | 0.6 | -17.9% | -21.8% | 11.0% | -28.1% | 7.2
N/C(=N\OC(=O)c1ccc(Cl)cc1)c1ccn[nH]1 | 48.8* | -48.3% | 17.2% | -4.8% | 2.1% | 39.3*
Cc1cccc(N=N/C(=C\O)C(=O)c2ccc(Br)cc2)c1 | 55.1 | 71.4% | -7.8% | -7.7% | 26.7% | 13.1
CC(C)NCc1cc(Br)ccc1OCc1ccccc1 | -2.2 | -5.3% | -5.7% | 0.2% | 8.4%[5.75 µM] | -4.0
O=C(NCc1cccc(C(F)(F)F)c1)c1ccc2nc([C@@H]3O[C@H](CO)[C@@H](O)[C@H]3O)[nH]c2c1 | nt | nt | -4.4% | nt | nt | nt
Cc1occc1C(=O)N/N=C/c1ccc(Br)s1 | 63.0* | 23.3% | -8.0% | -2.8% | 29.7% | 42.3*
O=P(O)(O)CCP(=O)(c1ccccc1)c1ccccc1 | -7.9 | -12.0% | 1.8% | -0.3% | 1.65µM* | -5.2
COc1cc(OC)cc(C(=O)OCC(=O)c2cc(C)n(CC3CCCO3)c2C)c1 (centres undefined) | nt | 14.2% | -8.6% | 0.8% | 69.3% | nt
Cc1sc2nc(SCC(=O)NCCO)n(C)c(=O)c2c1C | 18.1 | 6.6% | -1.5% | -7.3% | 9.28µM* | -2.6
Cc1ccc(S(=O)(=O)N2[C@@H](c3ccccc3F)C(C(=O)O)=CC[C@H]2c2cccs2)cc1 | nt | -17.2% | -3.2% | -0.1% | ? | nt
S=C(c1ccc2c(c1)OCO2)N1CCN(c2cccc(Cl)c2)CC1 | nt | nt | -25.7% | nt | nt | nt
C#CCn1c(=NC(=O)c2ccc(Br)s2)sc2cc(NC(C)=O)ccc21 | 9.6 | 8.8% | 3.3% | 12.7% | 5.8% | 3.9
Cc1noc(C)c1S(=O)(=O)Nc1ccc2c(c1)CC(=O)N([C@H](C)CO)C[C@H](C)[C@@H](CN(C)CC1CC1)O2 | nt | nt | 10.9% | 3.9% | nt | nt
CCCCCOc1ccc(C(C)(O)C(CN2CCOCC2)c2ccccc2)cc1 (centres undefined) | 8.6 | ? | 1.0% | -2.4% | -0.5% | -2.2
COc1cc(C(=O)Nc2c(C(=O)O)[nH]c3ccccc23)cc(OC)c1OC | -5.1 | 0.9% | 11.1% | -1.3% | -0.6% | -0.8
CC(=O)Nc1ccc(Nc2nc(-c3cc4ccccc4oc3=O)cs2)cc1 | 68.9* | 114.5% | -2.4% | 11.0% | -23.6% | 47.0*
COc1ccc(CCNC(=O)COC(=O)c2ccccn2)cc1 | nt | nt | 38.2% | -13.7% | nt | nt
O=C(NNc1nc(N2CCOCC2)nc(N2CCOCC2)n1)Nc1ccc(Cl)cc1 | 19.1 | ? | nt | -0.8% | 26.0% | 10.1
COC(=O)c1cc(NC(=O)c2c(Cl)cnn2C)cc(C(=O)OC)c1 | 10.2 | 25.0% | 0.0% | -12.3% | 58.7% | -3.7
O=C(Nc1ccccn1)C1CCN(C(=O)Nc2ccccc2)CC1 | nt | 11.1% | -4.3% | -1.9% | 5.3% | nt
COc1ccc(NS(=O)(=O)NC(=O)c2c[nH]c3ccccc23)cc1 | 3.2 | 2.9% | -14.2% | 1.2% | 38.7% | -0.7
COc1ccc(CNC(=O)COc2cc3c(c4oc(=O)cc(C)c24)CCC(C)(C)O3)cc1 | -11.3 | ? | 8.4% | -7.3% | 8.28µM* | -2.8
COc1cccc(C(=O)Nc2nnc(-c3ccccc3)s2)c1 | 112.2* | -24.0%[0.00184 µM] | 0.3% | -1.2% | ? | 33.5*
Cc1ccc(NC2=NC3(CCCCC3)N=C(N)N2)c(C)c1 | -12.0 | ? | -4.9% | 5.5% | 8.28µM* | -2.9
CCCc1nc2c(nnn2Cc2ccccc2Cl)c(=O)[nH]1 | -3.0 | 21.2% | -1.8% | -0.8% | 57.4% | -0.7
SMILES | Shiga inhibitor | Pf growth 48h | AMA1-RON2 inh | SARS PLpro yeast | Pf growth 96h | Cycloheximide cs
Cc1cccc(N2CCN(C(=O)Cc3ccccc3[N+](=O)[O-])CC2)c1C | 24.3 | 15.1% | -5.8% | -5.7% | -22.2% | 26.9*
CCOc1cc(/C=N/NC(=O)c2ccc(N(C)S(=O)(=O)c3ccccc3)cc2)ccc1OC | 19.0 | -15.7% | -27.4% | -0.3% | -0.6% | -2.3
Cc1cc(NC(=O)CSc2nc3c([nH]c4ccccc43)c(=O)n2-c2ccccc2F)no1 | -3.8 | 13.1µM* | -1.0% | 5.0% | 13.1µM* | -0.6
COC(=O)CN(c1cccc(OC)c1)S(C)(=O)=O | 27.4 | 6.6% | -1.9% | 14.1% | 5.86µM* | 1.0
O=C(CCS(=O)(=O)Cc1ccccc1)NCCc1ccccc1 | -5.1 | 9.0% | -2.2% | 1.7% | -14.0% | -3.2
CCC(C)N1CC(O)=C(c2nc3ccccc3[nH]2)C1=N (centres undefined) | 83.7* | 77.6% | 68.5% | 4.1% | nt | 18.6
O=C(CNC(=O)c1ccccc1)OC1CCCCC1 | 56.4* | 288.8% | 3.2% | -0.3% | 16.6% | 34.7*
CCOC(=O)c1c(C)cc(O)cc1O | nt | nt | 3.9% | nt | nt | nt
Cc1sc2nc(SCC(=O)NCc3ccco3)n(CCc3ccccc3)c(=O)c2c1C | -0.9 | 11.7µM* | 9.0% | ? | -0.9% | -0.8
O=S(=O)(Nc1nc2ccccc2nc1Cl)c1ccccc1 | -1.5 | 3.8% | 3.7% | 13.1% | -9.5% | 0.9
COc1ccc(Br)cc1CN1CCC(N2CCCC2)CC1 | -12.9 | 9.28µM* | ? | 2.8% | ? | -2.0
CCOC(=O)[C@]12CCC=C1N(Cc1ccccc1)C(=O)[C@H](CC(=O)NCc1ccc(OC)c(OC)c1)C2 | nt | nt | -1.4% | nt | nt | nt
CCCc1ccc(-c2cc(C(=O)Nc3ccc([N+](=O)[O-])cn3)c3ccccc3n2)cc1 | 16.8* | -94.7% | -15.3% | -4.4% | ? | 21.4*
O=C(CSc1ncc(-c2ccccc2)n1C1CCCC1)N1CCc2ccccc21 | 18.2 | ? | -3.7% | -4.7% | ? | 8.8
CC(=O)C1=C(c2ccccc2)NC(=O)NC1c1ccc(O)c(Cl)c1 (centres undefined) | -7.0 | 6.8% | -1.7% | -3.0% | ? | -2.1
COC(=O)C1=C(C)NC(=O)C1(NC(=O)CN1CCCC1=O)C(F)(F)F (centres undefined) | 14.8 | 16.3% | 8.8% | -2.2% | ? | 3.7
Clc1ccccc1-c1nnc(-c2cccnc2)o1 | 58.1 | 57.8% | -23.4% | 1.1% | 60.7% | 25.5*
CCOCCCNC(=O)C1CCN(Cc2ccc(OCc3ccccc3)c(OC)c2)CC1 | 95.2 | 48.4% | -10.0% | 4.7% | ? | 17.9*
Cc1cc(C)c(NC(=O)CSc2nnc(-c3ccncc3)n2Cc2ccco2)c(C)c1 | 8.6 | 4.8% | -1.2% | -10.9% | 15.2% | -0.8
O=c1c2ccccc2ncn1CCCSc1ccc(Cl)cc1 | -4.6 | 5.1% | 0.0% | -6.4% | 8.1% | -2.6
Cc1nc(SCc2nc3ccc(C(=O)c4ccccc4)cc3[nH]2)c2oc3ccccc3c2n1 | nt | nt | nt | -2.2% | nt | nt
COc1cc(/C=N/NC(=O)c2cccnc2)ccc1OC(=O)c1ccco1 | 13.1 | -1.4% | -0.4% | 6.9% | 53.5% | -1.0
CC(C)(C)c1cc[n+](C2=C([O-])c3ccccc3C(=O)/C2=N\S(=O)(=O)c2ccccc2)cc1 | 94.8* | 3.7µM* | -22.5% | -1.9% | 4.15µM* | 58.3*
COc1ccc(N2C(=O)CC(N(C)CCc3ccc(OC)c(OC)c3)C2=O)cc1 (centres undefined) | -3.5 | 9.28µM* | 4.6% | -1.8% | 9.1% | -0.8
